This note sets out measurements from PubChem BioAssay (NCATS).

Structures are written as SMILES. Inconclusive results are not listed. Activity calls are given as the source filed them. Unless noted, calls come from the whole dose curve; as a rule, active = well fitted curve in the direction sought with a large enough effect; inconclusive = small, poorly fitted or top-dose-only effect, or another doubt; inactive = no such curve, though single readings can be large; an effect the other way counts as inactive or inconclusive.

Assay [1] is described as follows: Cell Viability - BJ (AID 421; calls by dose curve;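 note: potency is the fitted concentration of half-maximal effect; cells exposed to compound for 40 hours at 37 °C before readout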). As to conditions: BJ fibroblast viability, qHTS. Put shortly: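 Cytotoxicity in human BJ foreskin fibroblasts is scored as loss of cellular ATP after a 40-hour exposure, measured by luciferase luminescence. Controls are DMSO and 100 uM tamoxifen.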
For orientation: qHTS replaces the single test concentration by a dilution series.

A short description of assay [2]: Cell Viability - Jurkat (AID 426;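 active = dose-dependent loss of cell ATP signal giving a full or clear fitted curve, ranked by lower potency value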;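 note: potency is the fitted concentration of half-maximal effect; cells exposed to compound for 40 hours at 37 °C before ATP read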). The note with it: qHTS. Put shortly: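 Cytotoxicity was scored as loss of cellular ATP, measured by luciferase-based luminescence, in Jurkat clone E6-1 cells after 40 h compound treatment; tamoxifen and doxorubicin served as positive controls.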
Assay [3] can be described thus: Cell Viability - Hek293 (AID 427;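 active = compounds whose dose-response curve shows a full or clear partial loss of cell viability, called from curve shape rather than a numeric limit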;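 note: potency is the fitted concentration of half-maximal effect; cells exposed to compound for 40 hours at 37 °C before reading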). The note with it: qHTS. Put shortly: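 qHTS, human embryonic kidney (adenovirus-transformed) cells; 40 hr cpd, 37 °C; CellTiter-Glo ATP luminescence. Norm: DMSO = 0, 100 uM tamoxifen = 100% inhibition. Hill-fit AC50.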
A short description of assay [4]: Cell Viability - HepG2 (AID 433; calls by dose curve; note: potency is the fitted concentration of half-maximal effect). As to conditions: qHTS. The essentials:
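Cytotoxicity is scored as loss of intracellular ATP in HepG2 cells exposed to compounds for 40 h. Concentration-response curves, normalized to DMSO and 100 uM tamoxifen, give AC50 values.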

A short description of assay [5]: Cell Viability - MRC5 (AID 434; calls by dose curve;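 note: potency is the fitted concentration of half-maximal effect; cells exposed to compound for 40 hours at 37 °C; potency reflects cytotoxicity seen as loss of intracellular ATP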). The note with it: MRC5 lung fibroblast viability, qHTS. The essentials: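 AC50 values come from Hill-equation fits of intracellular ATP loss, measured by CellTiter-Glo luminescence. Normal lung fibroblasts (MRC5) had 40 hr compound treatment at 37 C, normalized between DMSO and 100 uM tamoxifen.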
A short description of assay [6]: Cell Viability - SK-N-SH (AID 435; calls by dose curve;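 note: potency is the fitted concentration of half-maximal effect; compound exposure lasted 40 h at 37 °C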). The note with it: SK-N-SH neuroblastoma cell viability qHTS. Put shortly: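 Cells seeded at 1500 per well and incubated 5 hr at 37 °C. Compound added, then 40 hr at 37 °C. CellTiter-Glo added, 20 min at room temperature, luminescence read.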
Assay [7] has as its target Mitogen-activated protein kinase 10 (Mus musculus) (UniProt Q61831). Briefly: JNK3 AlphaScreen Assay (AID 530; active = well fitted curve in either direction with a large enough effect, not every such curve was filed as active;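 note: kinase came from lysate of stimulated human HepG2 cells; signal reports phosphorylation of biotinylated GST-cJun 1-79 at Ser73 with 10 µM ATP; % is set by controls: 0 for no effect and ±100 for the full control effect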). As to conditions: JNK3 lysate, c-Jun phosphorylation; series mostly up to 57.1 µM. The essentials: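 Kinase buffer: 20 mM Tris-HCl pH 7.6, 10 mM MgCl2, 1 mM DTT, 0.1 mM Na3VO4, 0.01% Tween-20; ATP 10 uM. Substrate biotin-GST-cJun(1-79), enzyme from activated HepG2 lysates. Detection by Ser73 phospho-antibody AlphaScreen.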
A general note: In Alpha technology, singlet oxygen from a donor bead excites a nearby acceptor bead.

A short description of assay [8]: Cell Viability - N2a (AID 540).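 Note: cells exposed to compound for 40 h at 37 °C; plate controls were DMSO alone for no effect and tamoxifen control for full effect; nearly all actives have a fitted effect of over 45% in size.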 The note with it: N2a mouse neuroblastoma cell viability; activity change, negative = cytotoxicity: at 92.2 µM (top of the series). Put shortly: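 In this qHTS cytotoxicity screen, ATP-dependent luciferase luminescence reports viable N2a cells after a 40 hr compound exposure in complete culture medium. Potencies are AC50 values from standard Hill equation fits.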

A short description of assay [9]: Cell Viability - NIH 3T3 (AID 541).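 Note: plate controls were DMSO alone for no effect and tamoxifen positive control for full effect; nearly all actives have a fitted effect of over 25% in size.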 The note with it: NIH 3T3 cell viability, qHTS; activity change, negative = cytotoxicity: at 92.2 µM (top of the series). Put shortly: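 In this cytotoxicity screen, acute toxicity is scored as an ATP drop measured by CellTiter-Glo in NIH 3T3 fibroblasts following a 40 hr, 37 °C incubation with compound.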
A short description of assay [10]: Cell Viability - H-4-II-E (AID 543). Note: % is set by controls: 0 for no effect and ±100 for the full control effect; nearly all actives have a fitted effect of over 35% in size. As to conditions: H-4-II-E rat hepatoma viability; series mostly up to 92.2 µM. Put shortly:
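AC50 from Hill-modelled qHTS concentration-response curves. H-4-II-E rat hepatoma cells in complete medium, 40 hr exposure at 37 °C, viability by CellTiter-Glo ATP luminescence.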

The nature of assay [11]: Cell Viability - SH-SY5Y (AID 544). Note: nearly all actives have a fitted effect of over 55% in size. As to conditions: SH-SY5Y neuroblastoma cell viability; viability change, negative = cytotoxic: at 92.2 µM (top of the series). Put shortly:
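Quantitative HTS in SH-SY5Y neuroblastoma cells, 40 hr treatment at 37 °C, ATP content by luciferase luminescence; AC50 from Hill fits.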

Assay [12] in a line: Cell Viability - Renal Proximal Tubule (AID 545). Note: nearly all actives have a fitted effect of over 40% in size. The note with it: renal proximal tubule cells viability, primary cells of rat origin; series mostly up to 91.7 µM. The essentials:
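Cytotoxicity is scored as a concentration-dependent drop in cellular ATP in primary rat renal proximal tubule cells exposed for 40 hr. AC50 derives from Hill modelling.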

Assay [13] can be described thus: Cellular Toxicity (caspase-3) HepG2 (AID 654).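 Note: cells exposed to compound for 16 hours before reading; 0% = DMSO alone and 100% = caspase signal from 100 µM tamoxifen.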 The note with it: HepG2 caspase-3 activation, luminescence; series mostly up to 92.2 µM. The essentials:
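Concentration-response AC50 values reflect caspase-3/7 induction in HepG2 cells after 16 hours of compound exposure, quantified by luminescence from liberated aminoluciferin and referenced to 100 uM tamoxifen as full stimulation.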

Assay [14] in a line: Cellular Toxicity (caspase-3) Jurkat (AID 655).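 Note: cells exposed to compound for 16 h at 37 °C before reading.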 Note: potency is the fitted concentration of half-maximal effect. As to conditions: Jurkat caspase-3 activation, luminescence; caspase-3 activation: at 92.2 µM (top of the series), DMSO = 0%, tamoxifen = 100%. The essentials:
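Caspase 3/7 activation is scored as increased luminescence in Jurkat cells cultured with compound for 16 hours in complete medium. AC50 values come from Hill fits of qHTS concentration-response data normalized to DMSO and 100 uM tamoxifen controls.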

Assay [15] in a line: Cellular Toxicity (caspase-3) HUV-EC-C (AID 656). As to conditions: HUV-EC-C cells, caspase-3 activation (apoptosis), vehicle = 0, 100 µM tamoxifen = 100%; series mostly up to 92.2 µM. Put shortly: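 Read-out: luminescence proportional to caspase 3/7 activity, measured 20 min after adding Caspase-Glo 3/7 reagent. Cells (HUV-EC-C) had received compound for 16 hr at 37°C. Increases relative to DMSO and 100 uM tamoxifen gave concentration-response AC50 values.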

Assay [16] is described as follows: Cellular Toxicity (caspase-3) SHSY5Y (AID 657).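 Note: cells exposed to compound for 16 hours at 37 °C.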 The note with it: SH-SY5Y caspase-3 activation, DMSO zero, 10 µM staurosporine = 100%; series mostly up to 91.7 µM. Put shortly: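 Cells plated and incubated 5 h at 37 °C, dosed over a concentration range, incubated 16 h, then given Caspase-Glo 3/7 reagent for 1 h at room temperature before luminescence reading. Staurosporine (10 uM) defined full stimulation.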

Assay [17] is described as follows: Cellular Toxicity (caspase-3) BJ (AID 658). As to conditions: BJ fibroblasts, luminescence, normalized: DMSO 0%, staurosporine 100%; series mostly up to 91.7 µM. The essentials:
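Caspase-Glo 3/7 luminescence, read 1 hr after reagent at room temperature, in normal BJ fibroblasts exposed 16 hours at 37 °C. AC50 values from Hill-equation concentration-response, scaled between DMSO basal and 10 uM staurosporine as 100%.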

Assay [18] is described as follows: Cellular Toxicity (caspase-3) MRC-5 (AID 659). The note with it: MRC-5 cells, luminescence, normalized: DMSO 0%, 10 µM staurosporine 100%; series mostly up to 91.7 µM. Put shortly: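 Luminescent Caspase-Glo 3/7 read-out (1 h, room temperature) after a 16 h, 37 °C compound exposure of MRC-5 lung fibroblasts at 1500 cells/well. Concentration-response AC50 from Hill equation; 0% DMSO, 100% 10 uM staurosporine.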

Assay [19] is described as follows: Cell Viability - HUV-EC-C (AID 542). Note: % is set by controls: 0 for no effect and ±100 for the full control effect; nearly all actives have a fitted effect of over 35% in size. As to conditions: HUV-EC-C endothelial cell viability, qHTS; series mostly up to 92.2 µM. The essentials: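 Concentration-dependent ATP loss in HUV-EC-C cells is the measure. Exposure lasts 40 hr at 37 °C; luminescence follows CellTiter-Glo addition, and Hill fits give AC50.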
Assay [20] in a line: Cell Viability - Mesenchymal (AID 546).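 Note: cells exposed to compound for 40 hours before reading.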 The note with it: mesenchymal cells viability, qHTS; series mostly up to 91.7 µM. The essentials: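 CellTiter-Glo luminescence (intracellular ATP, 20 min room temperature) after 40 hr compound exposure at 37 °C of 1000 glomerulus-derived human kidney mesenchymal cells/well; AC50 values obtained by fitting qHTS concentration-response data to the Hill equation.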

As to `CCCCCCCCN`, the Potency in assay [1], in assay [2], in [3], in assay [4], in assay [5] and in assay [6] was > 92 µM (inactive) in each case. Moreover, the compound was classed as inactive in assay [7], in assay [15], in [16], in [17] and in [18]. Besides, the activity change, negative = cytotoxicity in assay [8] was 7.89% (inactive). Moreover, the Potency entry in [9], in assay [10], in [11], in assay [12] and in assay [13] was “inactive” in each case. In assay [14], the caspase-3 activation is 1.3% (inactive).
With `O=Nc1ccc(NO)cc1`, the Potency in [1] is > 92 µM (inactive); in assay [2] it was 51.1 µM (active); in [3], > 92 µM (inactive); in assay [4], > 92 µM (inactive); in assay [5], > 92 µM (inactive); in assay [6] it was > 92 µM (inactive). In addition, the Potency in assay [14] is 31.6 µM (active). Moreover, the call in assay [7], in assay [15], in assay [16] and in [17] was inactive. For the same compound, the activity change, negative = cytotoxicity in assay [8] was 16.3% (inactive). In addition, the Potency result in assay [9], in assay [19], in assay [20] and in [13] was “inactive” in each case. Besides, the viability change, negative = cytotoxic in assay [11] is -93.1% (active).
Regarding `CNc1ccc([N+](=O)[O-])cc1`, the Potency in [1], in [2], in [3], in [4], in assay [5] and in assay [6] was > 92 µM (inactive) in each case. Moreover, the compound was called inactive in assay [7], in assay [15], in assay [16], in assay [17] and in [18]. Further, the activity change, negative = cytotoxicity in [8] is -12.7% (inactive). Also, the Potency entry in assay [19], in assay [10], in [11], in [12], in assay [20] and in assay [13] was “inactive” throughout. In addition, in assay [14], the caspase-3 activation was -0.0856% (inactive).
`COc1ccc(N)c(C)c1`: the Potency in assay [1], in assay [2], in assay [3], in assay [5] and in assay [6] was > 92 µM (inactive) in each case. In addition, the call in assay [7], in assay [15], in assay [16], in assay [17] and in assay [18] was inactive. Besides, the activity change, negative = cytotoxicity in assay [8] was 11.2% (inactive). In addition, the Potency entry in [9], in [19], in [10], in assay [11], in [12] and in assay [13] was “inactive” each time. Also, the caspase-3 activation in assay [14] was 0.894% (inactive).
Consider `Cc1cc([N+](=O)[O-])ccc1N`, for which the Potency in assay [1], in assay [2], in assay [3], in assay [4], in assay [5] and in [6] was > 92 µM (inactive) throughout. Also, the call in assay [7], in assay [15], in assay [16], in [17] and in assay [18] was inactive. In assay [8], the activity change, negative = cytotoxicity is -8.91% (inactive). Further, the Potency result in [19], in assay [10], in assay [11], in assay [12] and in assay [20] was “inactive” in each case. Also, the caspase-3 activation in assay [14] is -1.03% (inactive).
In the case of `CC(C)C(C)C`, the Potency in [1], in assay [2], in assay [3], in assay [5] and in assay [6] was > 92 µM (inactive) each time. Further, the compound was called inactive in [7], in assay [15], in [16] and in assay [18]. For the same compound, in [8], the activity change, negative = cytotoxicity was 5.14% (inactive). Moreover, the Potency result in [9], in assay [19], in assay [10], in assay [11], in [12] and in assay [20] was “inactive” throughout. The Potency entry in [13] was “inactive”.
With `C=C(C)OC(C)=O`, the Potency in assay [1], in assay [2], in [3], in assay [4], in assay [5] and in [6] was > 92 µM (inactive) each time. The compound was called inactive in assay [7], in [15], in assay [16], in assay [17] and in assay [18]. The activity change, negative = cytotoxicity in assay [8] was -6.88% (inactive). Also, the Potency entry in assay [19], in [10], in assay [11], in assay [12], in [20] and in assay [13] was “inactive” in each case. In addition, the caspase-3 activation in assay [14] was -0.77% (inactive).
